Experimental data reported in article PMC4336329 (PLoS ONE, 2015).
The campaign covered roughly 310,000 compounds. About 14,000 (4.5%) showed an effect of 50% or more. The effect is printed as a negative number. The entries come from a sample that favours strong results as a whole.

The molecules below were run against human ether-à-go-go-related gene (hERG) potassium channel (human, UniProt Q12809) (assay: primary screen, population patch clamp on CHO cells stably expressing hERG; higher = less effect of the substance).
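Note: peak tail current of the secondary pulse compared with the same well before compound.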

Chain of human ether-à-go-go-related gene (hERG) potassium channel (Q12809 whole entry, looked up): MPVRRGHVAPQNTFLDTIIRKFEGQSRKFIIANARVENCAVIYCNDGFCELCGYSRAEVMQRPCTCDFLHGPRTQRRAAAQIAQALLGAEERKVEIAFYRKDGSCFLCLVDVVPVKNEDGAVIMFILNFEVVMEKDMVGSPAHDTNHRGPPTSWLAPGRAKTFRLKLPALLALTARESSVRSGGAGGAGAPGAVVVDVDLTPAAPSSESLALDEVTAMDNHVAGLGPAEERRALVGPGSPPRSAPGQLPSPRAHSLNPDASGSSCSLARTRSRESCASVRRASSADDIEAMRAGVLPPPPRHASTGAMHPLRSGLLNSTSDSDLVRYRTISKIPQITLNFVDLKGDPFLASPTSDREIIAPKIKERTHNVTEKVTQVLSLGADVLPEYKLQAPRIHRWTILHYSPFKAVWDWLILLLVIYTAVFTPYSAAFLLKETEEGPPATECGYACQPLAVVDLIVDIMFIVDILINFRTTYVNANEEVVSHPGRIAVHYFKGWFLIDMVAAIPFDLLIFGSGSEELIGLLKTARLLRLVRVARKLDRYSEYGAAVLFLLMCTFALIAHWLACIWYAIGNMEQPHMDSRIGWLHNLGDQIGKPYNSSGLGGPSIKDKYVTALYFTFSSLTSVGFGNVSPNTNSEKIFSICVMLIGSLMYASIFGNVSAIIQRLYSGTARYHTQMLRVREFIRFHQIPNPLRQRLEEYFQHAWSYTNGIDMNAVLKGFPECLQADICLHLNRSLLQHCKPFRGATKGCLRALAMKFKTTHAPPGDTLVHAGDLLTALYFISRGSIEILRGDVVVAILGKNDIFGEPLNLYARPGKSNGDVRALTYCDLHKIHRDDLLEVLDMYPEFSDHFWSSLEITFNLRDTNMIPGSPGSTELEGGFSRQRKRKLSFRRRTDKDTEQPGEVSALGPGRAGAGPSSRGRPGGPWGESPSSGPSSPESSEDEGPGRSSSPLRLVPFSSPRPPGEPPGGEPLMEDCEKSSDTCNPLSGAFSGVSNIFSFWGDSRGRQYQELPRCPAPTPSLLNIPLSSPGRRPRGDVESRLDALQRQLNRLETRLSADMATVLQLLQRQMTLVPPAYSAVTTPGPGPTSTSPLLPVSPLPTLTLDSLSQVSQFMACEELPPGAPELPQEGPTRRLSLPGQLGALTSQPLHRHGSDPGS

Compound	hERG current change (%, negative = inhibition) at 10uM [%]
S=C(Nc1ccccc1)Nc1ccc2cn[nH]c2c1	-14.5
Cc1cc(C)nc(N2Cc3ccccc3C2=N)n1	-56
O=C(NC(=S)N1CCOCC1)c1ccccc1Cl	12.7
CCOC(=O)N1CCN(C(=O)COc2cccc3c2CCN(CC)C3=O)CC1	6.35
COc1ccc(CN2C(=O)[C@H]3Cc4c([nH]c5ccccc45)C(C)(C)N3C2=O)cc1	7
COCCCn1c(SCC(=O)OC2CCCCC2)nnc1-c1ccco1	-56
CCOC(=O)N1CCN(C(=O)/C(=C/c2cccs2)NC(=O)c2ccc(OC)c(OC)c2)CC1	-71.2
COc1ccc(NC(=O)CSc2nnc(Cc3cccn3C)n2-c2ccc(OC)cc2)cc1	-21.2
Cc1ccc2c(c1)N(C(=O)CCC(=O)NCCCN1CC(C)CC(C)C1)CCO2 (stereo not drawn)	-56.2
CCOc1ccccc1C1CC(=O)Nc2cc3c(cc21)OCCO3 (stereo not drawn)	-2.02
O=C(COC(=O)c1cc(S(=O)(=O)N2CCOCC2)ccc1F)Nc1ccc(Cl)cn1	-37.4
CC(C)Cc1nc2oc3c(=O)[nH]cnc3c2c2c1CCC2	-7.29
COc1ccc(C(c2oc(CO)cc(=O)c2O)c2oc(CO)cc(=O)c2O)cc1OC	14.3
CCCCNC(=S)N/N=C/c1ccccc1F	2.81
N#CCC(=O)N1CCN(Cc2ccc3c(c2)OCO3)CC1	16.3
CC1CN(Cc2cc(=O)oc3cc(O)ccc23)CC(C)O1 (stereo not drawn)	-23.3
O=C(Nc1ccccc1N1CCOCC1)c1ccc(Cl)c(S(=O)(=O)NCc2ccco2)c1	-51.8
Cc1onc(-c2c(F)cccc2Cl)c1C(=O)O/N=C(\N)c1ccc([N+](=O)[O-])o1	-16.8
Cn1c(=O)c2c(SCc3ccccn3)nc(C3CC3)nc2n(C)c1=O	6.51
O=[N+]([O-])c1ccc(N2CCN(c3ccc(F)cc3)CC2)cn1	-48.7
CCOC(=O)CNC(=O)C(=O)c1c(O)[nH]c2ccccc12	9.92
O=C(C1CC1)N1CCc2cc(Br)cc(S(=O)(=O)N3CCN(c4ccccn4)CC3)c21	-17.5
CCc1ccc(NC(=O)c2sc3nc(C)nc(N4CCN(c5ccccn5)CC4)c3c2C)cc1	5.47

Compound	hERG current change (%, negative = inhibition) at 10uM [%]
O=C(CCl)Nc1cc(S(=O)(=O)N2CCCCCC2)ccc1Cl	-22.9
CC(=O)Nc1ccc(S(=O)(=O)N(C)CC(=O)OCC(=O)N(C)C2CCS(=O)(=O)C2)cc1 (stereo not drawn)	18.8
O=C(N/N=C/c1ccc(OC2CSC2)cc1)c1ccccc1	-13.6
O=C(NCC1CCCO1)c1ccc(Cl)c(S(=O)(=O)Nc2ccccc2)c1 (stereo not drawn)	2.86
CCCc1cc(=O)oc2cc(C)cc(OCC(=O)NC3CCN(Cc4ccccc4)CC3)c12	-10.3
Cc1cc(COC(=O)C2N3C(=O)[C@@H](NC(=O)COc4ccccc4)[C@H]3SC2(C)C)on1 (stereo partly drawn)	-56.2
COc1cccc(N2CCN(C(=S)Nc3ccc(F)cc3)CC2)c1	16.1
COC(=O)c1ccc(N2CCN(C(=O)c3ccccc3)CC2)c(NC(C)=O)c1	-39.8
COc1ccc(NC(=O)c2ccco2)cc1NC(=O)c1cc2ccccc2o1	3.33
NC(=O)[C@@H]1CC2(CC(c3cccc(NC(=O)COc4ccc(Cl)cc4)c3)=NO2)CN1C(=O)COc1ccc(Cl)cc1 (stereo partly drawn)	-29.4
COc1ccccc1C(=O)NCC(=O)N=Nc1c(O)n(C(C)C)c2ccccc12	-7.32
O=C(N/N=C\c1ccc2c(c1)OCO2)c1ccc(Cn2cc(Br)c([N+](=O)[O-])n2)o1	-8.65
Cc1cccc(/C(N)=N/OC(=O)Cc2cccs2)c1	-12.4
COc1ccc(C(=O)N/N=C/c2ccc(OC)c(COc3ccc(F)cc3F)c2)cc1	3.74
Clc1ccc2c(c1)C(OC1CN3CCC1CC3)c1ccccc1CS2.O=C(O)/C=C\C(=O)O (stereo not drawn)	-50.6
CCOC(=O)N1CCN(CCC(=O)Nc2ccc(Br)cc2)CC1	-33.2
CN(C/C=C/c1ccccc1[N+](=O)[O-])Cc1ccccc1	-46
CCCCOc1ccc(C(=O)NCC(=O)NC(C)CCc2ccccc2)cc1 (stereo not drawn)	-4.99
COc1ccc(C(=O)NN/C(C)=C/C(=O)c2ccccc2)cc1	4.41
CC(=O)c1ccc(-n2nncc2-c2ccc([N+](=O)[O-])cc2)cc1	-53.3
Cn1c(CCC(=O)Nc2cc(S(C)(=O)=O)ccc2Cl)nc2cc(S(=O)(=O)N3CCOCC3)ccc21	-25.4
COc1ccc(C(=O)Nc2ccc(N3CCN(Cc4ccccc4)CC3)cc2)cc1	-4.78
